From PubChem BioAssay (NCATS) come the findings set out here.

Results filed as inconclusive are left out. Entries that show only a call come without a potency. Activity calls are given as the source filed them. Calls come from the whole dose curve; as a rule, active = well fitted inhibition curve with a large enough effect; inconclusive = small, poorly fitted or top-dose-only effect; inactive = no such curve, though single readings can be large or run the other way.
Potency is the fitted concentration of half-maximal effect.

The nature of the test: qHTS to identify inhibitors of the type 1 interferon - major histocompatibility complex class I in skeletal muscle: primary screen against the NCATS Mechanism Interrogation Plate v5.0 (MIPE) Libary (AID 1347411). Note: nearly all actives have a fitted effect of over 65% in size. The following applies: iHSKM cells + IFN-b, HiBiT-tagged MHC-I luminescence, 24 h; series mostly up to 45.8 µM. In a few lines: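 Luminescence from CRISPR HiBit-tagged endogenous HLA-B in human myoblasts reported MHC class I level after 24 h of IFN-beta (4 ng/ml) plus compound. Compounds ran as 11-point 1:3 series, top 46 uM final.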
For `CC(=O)OC1C(C)OC(Oc2c(-c3ccc(O)cc3)oc3cc(O)cc(O)c3c2=O)C(O)C1OC(C)=O` (stereo not drawn), the Potency entry is “inactive”.
Then `CN[C@@H](C)C(=O)N[C@H]1CN(C(=O)CC(C)C)CC[C@H]2CC[C@@H](C(=O)NC(c3ccccc3)c3ccccc3)N2C1=O`, with “inactive”; and `C=C1C(=O)[C@@]23C(CC[C@@H]1[C@H]2O)[C@@]12CO[C@]3(O)[C@@H](O)[C@@H]1C(C)(C)CC[C@@H]2O` (stereo partly drawn), with 6.58 µM (active).
`CCOC(CN1C(=O)[C@](CC(=O)Nc2ccc(C)cc2)(NC(=O)Nc2ccc(C)cc2)c2ccccc21)OCC`: the Potency entry was “inactive”.
Then `CC(C)C[C@H](CC(=O)O)C(=O)N[C@@H](Cc1c[nH]c2ccccc12)C(=O)N[C@@H](C)c1ccccc1`, with “inactive”; and `COc1cc(NC(=O)c2ccc(-c3ccc(Cl)cc3)o2)cc(OC)c1`, with “inactive”.
For `CC1(C)CCC(CN2CCN(c3ccc(C(=O)NS(=O)(=O)c4ccc(NCC5CCOCC5)c([N+](=O)[O-])c4)c(Oc4cnc5[nH]ccc5c4)c3)CC2)=C(c2ccc(Cl)cc2)C1`, the Potency entry is “inactive”.
On to `C[C@]12CCC3c4ccc(O)cc4CCC3C1CCC2=O` (stereo partly drawn), for which the Potency result was “inactive”.
Consider `C[C@H](NC(=O)C(=O)Nc1ccccc1C(C)(C)C)C(=O)N[C@@H](CC(=O)O)C(=O)COc1c(F)c(F)cc(F)c1F`, for which the Potency was 13.1 µM (active).
For `CS(=O)(=O)N(Cc1ccco1)CC(O)Cn1c2ccccc2c2ccccc21` (stereo not drawn), the Potency entry is “inactive”.
With `Clc1ccc(CCC(Cn2ccnc2)Sc2c(Cl)cccc2Cl)cc1` (stereo not drawn), the Potency entry was “inactive”.
Regarding `O=C(O)c1ccccc1C(=O)Nc1ccc(-c2ccccc2)cc1`, the Potency is 29.4 µM (active).
For the compound `O=C(N[C@@H](c1ccccc1)[C@@H]1CCCCN1)c1cccc(C(F)(F)F)c1Cl`, the Potency result was “inactive”.
In the case of `O=C(Nc1cc(Cl)cc2c1[nH]c1cnccc12)c1cccnc1`, the Potency entry was “inactive”.
Then `CC#CCn1c(N2CCC[C@@H](N)C2)nc2c1c(=O)n(Cc1nc(C)c3ccccc3n1)c(=O)n2C`, with “inactive”; and `Nc1ncnc2c1nc(Cl)n2[C@@H]1O[C@H](CO)[C@@H](O)[C@@H]1O`, with “inactive”; and `N[C@@]1(C(=O)O)CS(=O)(=O)[C@H]2[C@H](C(=O)O)[C@H]21`, with “inactive”.
As to `Cc1ccc(C(=O)Nc2cccc(C(F)(F)F)c2)cc1Nc1nc(-c2cccnc2)nc2c1cnn2C`, the Potency was 33 µM (active).
Turning to `O=C(Nc1c(Cl)cncc1Cl)c1ccc(OC(F)F)c(OCC2CC2)c1`, the Potency result is “inactive”.
For `NC(=O)c1cnc(-c2ccc(C3(N)CCC3)cc2)c(-c2ccccc2)c1`, the Potency entry is “inactive”.
`CC(C)(C)OC(=O)N[C@H]1CCCCCC=C[C@@H]2C[C@@]2(C(=O)NS(=O)(=O)C2CC2)NC(=O)[C@@H]2C[C@@H](OC(=O)N3Cc4cccc(F)c4C3)CN2C1=O`: the Potency entry is “inactive”.
In the case of `CC(C)(C(=O)NCC(F)(F)C(F)(F)F)C(=O)N[C@@H]1C(=O)Nc2ccccc2-c2ccccc21`, the Potency result was “inactive”.
The value for `O=C(O)CCC1CCC(c2cc(F)ccc2F)(S(=O)(=O)c2ccc(Cl)cc2)CC1` (stereo not drawn) was “inactive”.
With `O=C(CCN1CCN(C(=O)OCc2cc(Cl)cc(Cl)c2)CC1)c1ccc2[nH]c(=O)oc2c1`, the Potency entry was “inactive”.
Take `N#CC1(c2ccc(NC(=O)c3cccnc3NCc3ccncc3)cc2)CCCC1`: the Potency entry is “inactive”.
With `O=C(Nc1ccccc1Br)N[C@@H]1CCN(c2ccc(C(F)(F)F)cn2)C1`, the Potency entry was “inactive”.
The value for `COc1ccc(-n2c(C)c([N+](=O)[O-])c3ccc(O)cc32)cc1` was “inactive”.
Regarding `CN(C)Cc1ccc(-c2nc3cccc4c3n2CCNC4=O)cc1`, the Potency is 14.7 µM (active).
Turning to `C[C@]12CC[C@@H]3c4ccc(O)cc4C[C@@H](CCCCCCCCCS(=O)CCCC(F)(F)C(F)(F)F)[C@H]3[C@H]1CC[C@H]2O` (stereo partly drawn), the Potency result is “inactive”.
For `O=C1C[C@@H](c2ccc(O)cc2)Oc2cc(O)cc(O)c21`, the Potency result is “inactive”.
For the compound `c1ccc2c(-c3cnn4cc(-c5ccc(N6CCNCC6)cc5)cnc34)ccnc2c1`, the Potency was 7.39 µM (active).
`C[C@H](NC(=O)c1sccc1OCc1ccc(Cl)cc1)c1ccccc1`: the Potency result is “inactive”.
Turning to `CC(C)(C)c1cc(C(=O)O)c(NC(=O)Nc2ccc3[nH]ncc3c2)s1`, the Potency result is “inactive”.
